The full list was thinned out, with hits kept by preference.
mHTT CaM bind – mutant huntingtin-calmodulin interaction inhibitors – biochemical, AlphaScreen, primary screen; AlphaScreen His-mHTT/GST-CaM binding, luminescence; inhibition, % at 15 µM; P42858; hit rate 3.6% among 190,000
Pf apPOL inh – Pf-apPOL inhibitors, biochemical, fluorescence | Plasmodium falciparum apicoplast DNA polymerase (apPOL) | Recombinant Pf-apPOL, molecular beacon fluorescence, 1.5 h | inhibition, % at 10 µM | hit rate 0.25% among 210,000 | AID 1794808, 2022
Of the large screens only hits and unclear results are named; the others gave an inactive call. Cut-off read from the data, not from the text of the source: active = inhibition above about 50%; inactive = the rest.

CN(C)c1ccc(NC(=O)CN2CCN(C3c4ccccc4-c4ccccc43)CC2)cc1	none
COc1cc(C(CC(=O)N2CCCC2)c2c(OC)cc(OC)c3ccc(=O)oc23)cc(OC)c1OC (stereo unspecified)	none
Cn1cc(CC(=O)NCc2cccc(F)c2)c2cccnc21	none
Cc1cc(C)c(S(=O)(=O)Nc2ncccc2C)c(C)c1	Pf apPOL inh 100
Oc1c(C=NCc2ccccc2Cl)[nH]c2ccc(Br)c(Cl)c12	mHTT CaM bind 72
COc1cc(/C=C2/C(=O)ON=C2C)ccc1OCCc1ccccc1	none
Cc1cc(COC(=O)C2N3C(=O)[C@@H](NC(=O)COc4ccccc4)[C@H]3SC2(C)C)on1 (stereo partly specified)	none
CCc1ccc(C(C)NS(=O)(=O)c2cc3c(s2)CCN(C(=O)C2CCC2)C3)cc1 (stereo unspecified)	none
COc1cc([N+](=O)[O-])ccc1O	none (no result: Pf apPOL inh)
COc1ccc(NC(=O)N2CCc3c(c(COc4ccc(F)cc4)nn3C)C2)cc1F	none
COc1ccc(-c2nc3ccccc3[nH]2)cc1	none
COc1ccc(-c2onc(C)c2C(=O)N2CCC(Cc3ccccc3)CC2)cc1	mHTT CaM bind 99
Cc1ccc(C2=NC(C)(C)NC(c3ccccc3O)C2)cc1 (stereo unspecified)	mHTT CaM bind 100
O=c1/c(=C/c2ccc([N+](=O)[O-])cc2)sc2n1CN(c1ccc(F)cc1)CN=2	none
Cc1ccc(N(C)C(=O)C2CCN(c3ncnc4c3nc3n4CCCCC3)CC2)cc1C	mHTT CaM bind 56
CCOc1ccc(NS(=O)(=O)c2ccc(OC)c(Br)c2)cc1	none
COc1ccc(-c2nc(-c3ccc4ncn(C)c4c3)no2)cc1	none
COCOCCn1cc(CN2CCS(=O)(=O)N(Cc3ccc(-c4ccc(F)cc4)cc3)C(C)C2=O)nn1 (stereo unspecified)	mHTT CaM bind 63
CNS(=O)(=O)c1cc(-c2nn(C)c(=O)c3ccccc23)ccc1C	none
Cc1cc(Oc2ccc(C(F)(F)F)cc2[N+](=O)[O-])c2cc(F)ccc2n1	none (no result: mHTT CaM bind)
COC(=O)c1ccc(C=C2Oc3c(ccc(O)c3CN3CCCC3)C2=O)cc1	none
CC1=NN(c2ccccc2)C(=O)/C1=C/c1ccc(-c2ccc(Cl)c(C(=O)O)c2)o1	mHTT CaM bind 77
COC(=O)C1C(=O)C(C(=O)C=Cc2ccco2)C(=O)CC1(C)C (stereo unspecified)	none (no result: mHTT CaM bind)
COc1cc(C(=O)Nc2ccc(-c3cc4ccccc4oc3=O)cc2)cc(OC)c1OC	none
COc1ccc(C2/C=C\CN(C(=O)C3CC3)[C@@H](Cc3ccccc3)C(=O)N2Cc2ccc(F)cc2)cc1 (stereo partly specified)	mHTT CaM bind 91.2
Oc1c(C(Nc2ccc(Cl)cc2)c2ccccn2)ccc2cccnc12 (stereo unspecified)	mHTT CaM bind 100
Cc1cccc(-c2nc3c(c(=O)[nH]2)CN(C(=O)Nc2ccccc2C)CC3)c1	none
CCCCN(C)CCNC(=O)CN1C(=O)/C(=C/c2cccc(Cl)c2)Sc2ccccc21	none
COCCN=C1Nc2ccccc2NC12CCCN(S(=O)(=O)c1cc(F)ccc1C)C2 (stereo unspecified)	none
O=C(c1cc2ccccc2o1)N1CCN(c2ccc(Cl)cc2[N+](=O)[O-])CC1	mHTT CaM bind 57.0
O=C(Nc1c(C(=O)O)oc2ccc(Cl)cc12)c1ccc(C(F)(F)F)cc1	Pf apPOL inh 85
CCOc1ccccc1NC(NC(=O)c1ccco1)C(=O)c1ccc(Cl)cc1 (stereo unspecified)	none
Cc1ccc(C2=CC(c3ccc(F)c(Br)c3)n3nnnc3N2)cc1 (stereo unspecified)	none
CCN1C(=O)C(C)(C)COc2cc(NC(=O)C34CC5CC(CC(C5)C3)C4)ccc21	none
Cc1ccc(C)c(CSc2nc(C3CCCCC3)c(C#N)c(=O)[nH]2)c1	Pf apPOL inh 73 (no result: mHTT CaM bind)
COc1ccc(C2SC(NC(C)=O)=NN2C(C)=O)cc1 (stereo unspecified)	none
CC12CCC3c4ccc(O)cc4CCC3C1CC(=Cc1ccc(Cl)cc1)C2O (stereo unspecified)	mHTT CaM bind 100
OCCN(CCO)CC(O)COc1ccc(C23CC4CC(CC(C4)C2)C3)cc1 (stereo unspecified)	none
Cc1ccc(CN2C(=O)CCc3c(C)nc(-c4ccccc4)nc32)o1	mHTT CaM bind 90
Cc1cc(C)c(NC(=O)Cn2cc3c(n2)CCC(C)C3)c(C)c1 (stereo unspecified)	none
Cc1ccc(COC[C@H](CC(C)C)N2CCN(C(=O)c3cccc(C(F)(F)F)c3)CCC2=O)cc1	mHTT CaM bind 91
CCC1Sc2ccccc2N(CC(=O)NC2CCCC(C)C2C)C1=O (stereo unspecified)	none
COc1cc(NC(=O)CSc2nnc(-c3ccco3)c(-c3ccco3)n2)cc(OC)c1	mHTT CaM bind 97
Cc1nn(-c2ccccc2)c2sc(C(=O)Nc3ccccc3C(N)=O)cc12	none
COc1ccccc1CNc1ccc2c(c1)ncn2-c1ccccc1	mHTT CaM bind 69
Cc1ccc(N2C(=O)CC(N3CCN(c4ccccc4)CC3)C2=O)cc1Cl (stereo unspecified)	none
Cc1cc(Nc2ccc(Cl)cc2)n2nccc2n1	mHTT CaM bind 64
O=C(O)c1ccccc1Sc1ccccc1-c1ccccc1[N+](=O)[O-]	none (no result: mHTT CaM bind)
Cn1cnnc1SCC(=O)Nc1ccccc1	none
CC(C)(C)n1nc2c(c1NC(=O)c1cccc(Br)c1)CSC2	mHTT CaM bind 53
CCc1nc(N2CCCC2=O)sc1C(=O)N1CCN(c2cccc(C)c2C)CC1	mHTT CaM bind 64
CCc1ccc2ncc(C#N)c(N3CCC(C(=O)NCc4ccccc4)CC3)c2c1	none
Cc1ccc(C(=O)Nc2ccc(NC(=O)C(C)C)cc2)cc1[N+](=O)[O-]	none
O=C(NCc1ccccn1)C1CCCN(c2nc3ccccc3o2)C1 (stereo unspecified)	none
Cc1ccc(C)c(N=Cc2cc3c(cc2[N+](=O)[O-])OCO3)c1	mHTT CaM bind 66 (no result: Pf apPOL inh)
O=C(Nc1ccc(Cl)c(-c2nc3ccccc3[nH]2)c1)c1ccc(Br)o1	none
CCc1ccc(C(=O)N2CC3CC2CC3NS(C)(=O)=O)cc1 (stereo unspecified)	none
O=C1CCC=C1CSc1ccccc1	none (no result: Pf apPOL inh)
COc1ccc(CCC(=O)Nc2ccc3ncnc(N4CCCCC4)c3c2)cc1	none
O=C(NCc1cccnc1)C1CC(=O)N(CCc2c[nH]c3ccc(F)cc23)C1 (stereo unspecified)	none
COc1ccc2c(c1)C(C)=CC(C)(C)N2C(=O)C(C)N1C(=O)c2ccccc2C1=O (stereo unspecified)	none
O=C(Nc1ccc2oc(-c3ccncc3)nc2c1)C1CCCCC1	none
O=C1OC2(OC=C(c3ccccc3)C2=O)c2ccccc21 (stereo unspecified)	none (no result: Pf apPOL inh)
O=C(Nc1ccc([N+](=O)[O-])cc1)c1ncn[nH]1	mHTT CaM bind 88
Cc1ccc(S(=O)(=O)NC(=O)Nc2cc(-c3ccc(Cl)cc3)nn2C)cc1	none (no result: mHTT CaM bind)
COc1ccc(C2CCCN2C(=O)Nc2ccccc2C)cc1 (stereo unspecified)	none
O=C(Nc1c(-c2ccccc2)nc2ccccn12)c1cccnc1	none
CNC(=O)Cc1ccc(NC(=O)OCc2ccccc2)cc1	none
